In the library only some 21% were active in any assay of this set; here they are far more common.
Pf growth 96h: P. falciparum growth inhibition at 96 hours; P. falciparum luciferase reporter growth, 96 h; Potency, µM (series often up to 28.7 µM), for the others: top-dose activity change, negative = inhibition, actives largely listed as inhibitors; hit rate 6.9% among 320,000; AID 504834; also: potency is read from the fitted curve at half-maximal effect; % is scaled to controls: 0 for no effect and ±100 for the full control effect
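Infected RBCs, 2% Hct / 0.05% parasitemia final; luciferase-reporter P. falciparum; cpd 96 h, 37 C, 5% CO2; luciferase detection reagent; luminescence.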
Pf growth 48h: inhibits P. falciparum growth in the first generation, 48 h; P. falciparum luciferase growth in erythrocytes, 48 h; AID 504832; Potency, µM (highest dose often 28.7 µM), inactives show at the highest dose activity change, negative = inhibition, most hits filed as inhibitors; hit rate 5.9% among 310,000; also: potency is read from the fitted curve at half-maximal effect; % is scaled to controls: 0 for no effect and ±100 for the full control effect
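Firefly luciferase activity from engineered P. falciparum reports growth; inhibitors lower the luminescent signal. Cultures contained 2% hematocrit erythrocytes at 0.1% final parasitemia.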
Shiga inhibitor: Shiga toxin inhibition. Vero cells, Shiga toxin protein synthesis inhibition reporter. inhibition, % at 38.7 µM. hit rate 9.2% among 290,000. AID 2315; in the data active = inhibition mostly above about 28%, no sharp cut-off; inactive = mostly below about 43%; also: 0% is about no effect
Cycloheximide cs: counter-screen hit for Shiga toxin inhibitors, cycloheximide | cell reporter, cycloheximide protein synthesis inhibition counterscreen | max response, % | hit rate 12% among 300,000 | AID 2314; in the data active = max response mostly above about 13%, no sharp cut-off; inactive = mostly below about 14%; also: read at 38.3 µM for the half of the compounds with a filed dose; 0% is about no effect
* marks the source's active call; other numbers are inactive results; u = inconclusive; x = no result given. Unless noted, calls follow the shape of the dose curve; as a rule, active = well fitted inhibition curve with a large enough effect; inconclusive = small, poorly fitted or top-dose-only effect, or another doubt; inactive = no such curve, though single readings can be large or run the other way.

SMILES	Pf growth 96h	Pf growth 48h	Shiga inhibitor	Cycloheximide cs
COc1ccccc1CNC(=O)c1ccc(-c2ccccc2)cc1	u	-1.1%	-12.5	12.2
O=C(NNC(=O)C1CCN(S(=O)(=O)c2cccc(C(F)(F)F)c2)CC1)C1CC1	11.9%	15.4%	2.9	1.8
N/C(Cc1cccc2ccccc12)=N\OC(=O)Cc1cccs1	35.9%	u	62.4*	49.1*
O=C(/C=C/c1ccc([N+](=O)[O-])cc1)Nc1cccnc1	52.4%	54.4%	112.2*	42.6*
C1CCCC(N2CCNCC2)CC1	2.94µM*	16.3%	14.4	-2.7
N#CCCN=C(NS(=O)(=O)c1ccccc1)c1ccccc1	7.7%	4.7%	-18.7	1.1
Cc1cc(Cl)c(S(=O)(=O)N2CCSCC2)cc1OCC(=O)NC1CCCCC1	11.2%	x	-8.9	3.2
COc1ccc2c(CCN)c[nH]c2c1	u	x	-16.9	1.9
O=C(CCC(=O)OCc1ccc([N+](=O)[O-])cc1Cl)Nc1ccccc1	-3.9%	14.1%	-27.0	13.5
O=C(CN1C(=O)NC2(CCCCC2)C1=O)N1CCOCC1	-4.6%	9.5%	x	x
CCCN1Cc2cccc(C(=O)NCCc3ccccc3)c2C1=O	-23.7%	-16.4%	8.2	9.5
COc1cc(C=O)ccc1OCC(=O)N1CCCC1	9.28µM*	2.9%	-6.1	-1.2
COC(=O)CCCC1=CC2=CC(=O)C(C)(OC(=O)c3cccs3)C(=O)C2=CN1CCCCO (configuration not stated)	13.1µM*	u	-3.3	-5.1
CCOc1ccc(NC(=O)C(CC(=O)O)Cc2ccc(Br)cc2)cc1 (configuration not stated)	9.28µM*	2.5%	-7.1	-1.7
COc1ccc(C2CN=NC23CCCc2ccccc2C3=O)cc1 (configuration not stated)	2.62µM*	3.7µM*	20.5	14.4
CC1CCN(CCCN2C(=O)C3C(C(=O)Nc4ccc(Cl)cc4)C4C=CC3(O4)C2C(=O)NC2CCCCC2)CC1 (configuration not stated)	u	u	-0.4	-6.5
COc1ccc(OCc2cc(C(=O)N3CCCC(CO)C3)no2)c2ccccc12 (configuration not stated)	52.3%	-9.9%	84.1*	44.3*
CCc1ccc(NC(=O)CCc2nnc3ccc(N4CCCC4)nn23)cc1	-22.1%	-14.7%	3.1	-8.7
COc1ccccc1N1CCN(C(=O)/C=C/c2cccs2)CC1	10.8%	u	54.2*	17.5*
Nc1nc2nc(-c3cccs3)cc(C(F)(F)F)n2n1	-24.1%	9.7%	23.8	0.9
Cc1c(Cl)cccc1NC(CC(=O)c1ccccc1)C(=O)O (configuration not stated)	55.3%	18.8%	149.8*	69.6*
Cc1cc(C)c(S(=O)(=O)c2ccccc2)c(OC(=O)c2c(Cl)cc(Cl)cc2Cl)n1	14.0%	3.7µM*	-6.9	13.5
CC(C)(CNC(=O)c1ccc(S(=O)(=O)Nc2cccc(C(F)(F)F)c2)cc1)N1CCOCC1	-3.8%	u	x	x
OCC[C@H]1C[C@H](O)[C@@H](O)[C@]2(OCc3ccccc32)O1	2.6%	u	x	x
Cc1ccc(-c2csc3ncn(Cc4ccc(C(=O)O)cc4)c(=O)c23)cc1C	11.7µM*	-2.4%	-5.1	13.0
SMILES	Pf growth 96h	Pf growth 48h	Shiga inhibitor	Cycloheximide cs
CC(=O)c1c(C)oc2c1C(=O)c1ccccc1C2=O	-29.3%	u	22.5	-2.7
O=C(Nc1ccc(Cl)cc1)C1C2CCCCC21 (configuration not stated)	5.5%	39.5%	66.6*	47.8*
O=C(N/N=C/c1ccsc1)c1ccc2ccccc2n1	6.4%	0.0%	73.8*	40.7*
CC(=O)OCOC(=O)CNc1ccccc1OCCOc1ccccc1NCC(=O)OCOC(C)=O	x	x	-6.7	-10.3
N#Cc1cc2c(nc1SCC(=O)N1CCOCC1)CCCCC2	x	238.8%	101.4*	42.0*
COc1cc(C(=O)NCCC(=O)N2CCC3(CC2)NCCc2[nH]cnc23)cc(OC)c1OC	4.2%	-6.1%	-4.3	-1.7
O=C(Nc1cccnc1Cl)c1cc(-c2cccc(O)c2)on1	-3.0%	43.8%	70.4*	16.1*
Cc1ccc(Oc2ccc(C(F)(F)F)cc2[N+](=O)[O-])c([N+](=O)[O-])n1	38.0%	40.0%	58.1	29.6*
CC1CCC(N2CCNCC2)CC1 (configuration not stated)	14.7µM*	11.3%	-5.3	-0.6
COc1ccc2cc3cc(C(=O)NCC4COc5ccccc5O4)oc3nc2c1 (configuration not stated)	-2.2%	u	35.6	39.5*
Cc1csc(NC(=O)CSc2nc3ccccc3c(=O)[nH]2)n1	-4.9%	3.9%	-15.9	5.5
O=C(NCc1cccnc1)Nc1cccc(Cl)c1Cl	u	43.3%	-7.2	18.4
CC1=CN2C(=N)/C(=C/c3ccc([N+](=O)[O-])o3)C(=O)N=C2S1	-26.8%	13.9%	18.3	13.1
CCC(CO)NCc1ccc(OC2CCCC2)cc1 (configuration not stated)	48.6%	-19.8%	-5.3	2.5
CC(C)c1ccc(/C=N/NC(=O)c2ccccn2)cc1	311.5%	93.9%	13.0	31.5*
CCOc1cc(S(=O)(=O)n2ccnc2)ccc1Cl	3.2%	19.9%	4.0	-0.5
CCn1c(CC(=O)Nc2ccccc2F)nnc1SCC(=O)NC1CCCC1	18.1%	24.3%	-3.5	-3.2
CC1CCCCC12NC(=O)N(CC(=O)N1CCN(C(=O)c3cccs3)CC1)C2=O (configuration not stated)	3.0%	-25.6%	x	x
Cc1cccc(NC(=O)CSCC(=O)Nc2ccc(S(=O)(=O)N3CCCC3)cc2)c1	-16.8%	-18.8%	x	x
Cc1cc(C)c(C)c(S(=O)(=O)N(C)C2CCN(C)CC2)c1C	-13.4%	u	-8.7	-1.3
NC[C@@H]1O[C@H](OC2[C@@H](CO)O[C@@H](OC3[C@H](O)[C@H](N)C[C@H](N)[C@H]3OC3O[C@H](CO)[C@@H](O)[C@H](O)[C@@H]3N)[C@H]2O)C(N)[C@H](O)[C@@H]1O (some centres not stated)	0.3%	-13.2%	x	x
CC(Sc1nnc(N)s1)C(=O)Nc1ccc2c(c1)OCCO2 (configuration not stated)	-6.4%	31.7%	-3.9	11.7
CN(CC(=O)NCC(c1ccco1)N1CCCCC1)S(=O)(=O)c1ccc(Cl)cc1 (configuration not stated)	u	8.28µM*	x	x
Cc1ccc(NS(=O)(=O)c2cccc(C(=O)NCC(c3ccco3)N3CCCCC3)c2)cc1 (configuration not stated)	11.7µM*	u	-2.9	-1.9
Cc1nc(Cc2nnc(SC(C)C(=O)Nc3cccc(C#N)c3)o2)cs1 (configuration not stated)	3.2%	15.7%	x	x
SMILES	Pf growth 96h	Pf growth 48h	Shiga inhibitor	Cycloheximide cs
C/C(=N\NC(=S)NC(C)C)c1ccc2c(c1)OCCO2	-29.0%	-10.1%	1.6	0.6
Cn1c(NC(=O)C[n+]2cc(-c3ccc(Cl)cc3)n3c2CCC3)cc(=O)n(C)c1=O	0.329µM*	4.15µM*	-14.4	-3.1
Cc1ccc(NC(=O)c2ccc3nsnc3c2)c(Cl)c1	u	134.0%	105.4*	58.5*
Cc1ccc(C)c(NC(=S)N(Cc2ccc(Cl)cc2)Cc2ccc(C(=O)O)cc2)c1	u	u	-13.9	-0.8
CCOC(=O)[C@@H]1[C@H]2COc3ccccc3[C@H]2N2C(=O)N(c3ccc(F)cc3)C(=O)[C@]12C	-15.6%	-14.1%	-6.9	-2.1
CCOC(=O)N1CCN(C(=O)c2ccccc2NC(=O)c2ccc(F)cc2)CC1	-9.1%	8.9%	5.4	-0.7
C[C@]12CCC(O)CC1CCC1C2CC[C@]2(C)C(c3cc(C(F)(F)F)n[nH]3)CCC12 (some centres not stated)	2.9%	-14.3%	-3.1	-2.8
Cc1ccc(NC(=O)CC2=NC(=O)C(CC(=O)Nc3ccccc3F)S2)cc1 (configuration not stated)	19.6%	15.8%	90.4*	22.4*
COC(=O)c1cn(C(=O)c2cc(Br)ccc2Cl)c2ccccc12	68.2%	u	-5.2	-3.5

Assay outcomes (PubChem)
